Results taken from PubChem BioAssay (NCI).
Compounds without any hit were thinned out: in the full panel of roughly 83,000, 20% have a hit.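 Assay: single dose, 48 h. Readout: percent growth (0 = no net growth; negative = cell death). Active: <10.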 Unmarked numbers belong to inactive results. The source made the active and inactive calls.

Tested on: MOLT-4 leukemia
Experiment: NCI-60 one-dose screen, 48 h (100 = growth as untreated, 0 = no growth, -100 = all killed)
Settings: 10 µM unless noted
Protocol: Growth inhibition of the MOLT-4 human tumor cell line is measured as a screen for anti-cancer activity. Cells are grown in 96 well plates and exposed to the test compound for 48 hours. Compounds are tested at a single concentration, which is 10^-5 M for most compounds. The reported endpoint is percent growth (GI% or GIPRCNT), where numbers from 0 - 100% represent growth inhibition, and numbers from -100% - 0 represent cell death. For example, a value of 40 represents 60% growth inhibition. A value of 0 means no net growth occurred over the course of the experiment. A value of -40 indicates 40% of cells at the beginning of the experiment died by the end of the experiment. A value of -100 means all cells are dead at the end of the experiment.
NCI-60 Human Tumor Cell Lines Screen was performed using the standard one-dose NCI protocol, which is described in more detail at https://dtp.cancer.gov/discovery_development/nci-60/default.htm.
Compounds with GIPRCNT values below 10 were considered active. Activity score was based on GIPRCNT using the following formula: […]
Score is 0 for GIPRCNT values of 100 or above, 50 for GIPRCNT values of 0, and 100 for GIPRCNT values of -100.

Q: With `C#C[C@@]1(O)[C@@H](CO)O[C@@H](n2cc(I)c3c(N)ncnc32)[C@@H]1O` as the molecule, how does the growth read?
A: -18.8% (active)

Q: `c1ccc2c3c([nH]c2c1)C(c1ccc(C2NCCc4c2[nH]c2ccccc42)cc1)NCC3` (stereo not given) was tested. Which growth did it give?
A: -62% (active)

Q: For `COc1ccc2nc(-c3ccc(OC)c(OC)c3)cc(-c3nnc(SCC(=O)Nc4ccc(C(C)=O)cc4)o3)c2c1`, which growth is on record?
A: 95.5%

Q: For `CC(C)C[C@H](C(=O)O)N(C)C(=O)[C@@H]1CCCN1C(=O)[C@H](C)OC(=O)[C@H](CCC(N)=O)NC(=O)[C@@H]1CCC(=O)N1`, which growth is on record?
A: 111%

Q: Which growth does the source give for `C#C[C@@]1(O)[C@@H](CO)O[C@@H](n2cnc3c(-c4ccccc4)ncnc32)[C@@H]1O` here?
A: 99.7%

Q: Which growth does the source give for `COc1ccc(-n2cc(-c3ccc(Cl)c(Cl)c3)[nH]c2=O)cc1OC` here?
A: 144%

Q: `COCCOCCOCc1n(Cc2ccc3ccccc3c2)c2ccccc2[n+]1Cc1ccc2ccccc2c1` was tested. Which growth did it give?
A: 4% (active)

Q: Which growth does the source give for `N#Cc1c(NC(=O)c2cccs2)[n+]([O-])c2cc(C(F)(F)F)ccc2[n+]1[O-]` here?
A: 75.9%

Q: For `CCCCc1n(Cc2ccc3ccccc3c2)c2ccccc2[n+]1Cc1ccc2ccccc2c1`, which growth is on record?
A: -60.9% (active)

Q: With `O=C(O)c1cc(N=Nc2ccc(-c3ccc(N=Nc4c(S(=O)(=O)O)cc5ccc(Nc6ccccc6)cc5c4O)cc3)cc2)ccc1O` as the molecule, how does the growth read?
A: 97.9%

Q: Which growth does the source give for `O=Cc1[nH]c(Sc2ccccc2)c2ccccc12` here?
A: 17%

Q: With `CO[C@@]12C=C[C@@]34CCC(=O)N3c3ccccc3[C@@H](O1)C4C2` as the molecule, how does the growth read?
A: 95.9%

Q: With `C=C1C(=O)O[C@H]2[C@H]1CC/C(COC(=O)CCCCC(=O)OC/C1=C/CC[C@@]3(C)O[C@H]3[C@H]3OC(=O)C(=C)[C@@H]3CC1)=C\CC[C@@]1(C)O[C@@H]21` as the molecule, how does the growth read?
A: 10.3%

Q: Which growth does the source give for `Cc1[nH]c2ncnc(Oc3ccc(NC(=O)Nc4ccc(Cl)c(C(F)(F)F)c4)cc3)c2c1C` here?
A: 27.4%

Q: With `S=C(Nc1ccc(Cl)cc1)c1ccccn1` as the molecule, how does the growth read?
A: 101%

Q: `COc1cc(/C=C/C(=O)c2ccc(NC(=O)CSc3nnc(-c4cc(OC)c(OC)c(OC)c4)n3-c3ccccc3)cc2)cc(OC)c1OC` was tested. Which growth did it give?
A: 5.18% (active)

Q: How did the growth turn out when `COc1ccc(C(=O)c2cc(OC)c(OC)c(OC)c2)cc1OC(=O)CCl` was run?
A: 18.4%

Q: How did the growth turn out when `OCCNc1nc(NCCO)nc(Nc2ccc(C3=NN(c4cc(Cl)cc(Cl)c4)C(c4ccc(Cl)cc4)C3)cc2)n1` (stereo not given) was run?
A: 2.38% (active)

Q: With `O=C(Nc1nccs1)c1noc2ccccc12` as the molecule, how does the growth read?
A: 96.8%

Q: With `NS(=O)(=O)c1ccc(C2C3=C(CCCC3=O)OC3=C2C(=O)c2ccccc2C3=O)cc1` (stereo not given) as the molecule, how does the growth read?
A: -54.6% (active)

Q: With `O=C(O)c1ccc(-n2cc(/C=N/Nc3ccc(Cl)cc3Cl)c(-c3ccccc3)n2)cc1` as the molecule, how does the growth read?
A: 88.9%

Q: `COc1cc(-c2nn(-c3ccc(Br)cc3)cc2CO)ccc1O` was tested. Which growth did it give?
A: 57.1%

Q: For `O=C1Nc2ccc(Cl)cc2/C1=N/c1nc(-c2ccc(F)cc2)cs1`, which growth is on record?
A: 1.99% (active)

Q: Which growth does the source give for `Nc1ccccc1NC(=O)c1ccc(CSc2nc(N3CCOCC3)c3cccn3n2)cc1` here?
A: 1.08% (active)

Q: With `C#C[C@@]1(O)[C@@H](CO)O[C@@H](n2cc(-c3ccco3)c3c(N)ncnc32)[C@@H]1O` as the molecule, how does the growth read?
A: 32.8%

Q: For `CCc1n(Cc2ccc3ccccc3c2)c2ccccc2[n+]1Cc1ccc2ccccc2c1`, which growth is on record?
A: 73.4%

Q: With `COc1cc(NCC(=O)Nc2cc(Nc3ccc(C)cc3)ncn2)c(Cl)c(OC)c1Cl` as the molecule, how does the growth read?
A: 60.8%

Q: `O=C1[C@@H](OS(=O)(=O)CC(F)(F)F)[C@H](c2ccc(F)cn2)N1c1cc2c3ccccc3ccc2c2ccccc12` was tested. Which growth did it give?
A: 0.0781% (active)

Q: Which growth does the source give for `CCCCCCC/C=C/[C@H]1O[C@]23C(=O)C[C@@]4(C[C@@H](OC5OC(CO)C(O)C(O)C5O)C[C@@H]4[C@H]2C=C1C)OC3=O` (stereo not given in full) here?
A: 8.32% (active)

Q: `O=C1CCc2ccccc2N1` was tested. Which growth did it give?
A: 110%

Q: How did the growth turn out when `Cc1cc(C)c(NC(=O)c2sc3nc4c(cc3c2N)CCCCCC4)c(C)c1` was run?
A: 36.3%

Q: For `COc1cc(C2=NN(c3ccccc3)C(c3cccc(Nc4ccnc5cc(C(F)(F)F)ccc45)c3)C2)cc(OC)c1OC` (stereo not given), which growth is on record?
A: 65.3%

Q: Which growth does the source give for `COc1cc2c(cc1OC)C(Sc1ccc(Cl)cc1)c1c(nc(N)c(C#N)c1N)O2` (stereo not given) here?
A: 0.994% (active)

Q: How did the growth turn out when `COC1=CC2C=C(C3N(c4ccccc4)NC(=O)[C@@H]4CCCN34)C(=O)NC2C=C1` (stereo not given in full) was run?
A: 124%

Q: `C=C(C)[C@@H]1CC[C@]2(C(=O)NCCCO)CC[C@]3(C)[C@H](CC[C@@H]4[C@@]5(C)CCCNC(C)(C)[C@@H]5CC[C@]43C)[C@@H]12` was tested. Which growth did it give?
A: 30.5%

Q: With `COc1cc2cc(c1Cl)N(C)C(=O)C[C@H](OC(=O)[C@H](C)N(C)C(=O)CCS)C[C@]1(C)O[C@H]1[C@H](C)[C@@H]1C[C@@](O)(NC(=O)O1)[C@H](OC)/C=C/C=C(\C)C2` as the molecule, how does the growth read?
A: 13.1%

Q: `COc1ccc(-c2cc(-c3nnc(SCC(=O)Nc4ccc(/C(C)=N\O)cc4)n3-c3ccccc3)c3cc(OC)ccc3n2)cc1` was tested. Which growth did it give?
A: 29.9%

Q: `Cc1cc(C)c2nc(Nc3nc(C)c(C)c(=O)[nH]3)nc(C)c2c1` was tested. Which growth did it give?
A: 4.84% (active)

Q: Which growth does the source give for `COc1ccc(-c2nnc(N3CCN(C(=O)CN4CCN(c5ccc(OC)cc5)CC4)CC3)nc2-c2ccc(OC)cc2)cc1` here?
A: -54.2% (active)

Q: Which growth does the source give for `O=C(O)CCNC1CCCCC1` here?
A: 103%
